Reference: publication PMC5836133, “The intracellular immune receptor Rx1 regulates the DNA-binding activity of a Golden2-like transcription factor”
Over roughly 16,000 sequences, “e-score” has its median near -0.044; the highest 2% begin near 0.38. This excerpt belongs to a sample that is enriched for the highest values.

Molecular target: T1, GST-NbGlk1(82-244) (Nicotiana benthamiana)
T1 chain: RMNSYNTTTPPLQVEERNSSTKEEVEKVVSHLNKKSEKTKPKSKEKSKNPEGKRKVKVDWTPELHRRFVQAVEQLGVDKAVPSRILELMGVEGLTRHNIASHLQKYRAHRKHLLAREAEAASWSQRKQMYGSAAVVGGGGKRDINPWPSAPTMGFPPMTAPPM
Experiment: protein-binding microarray; NbGlk1 is a Golden2-like transcription factor of Nicotiana benthamiana; high values mean tight binding
Conditions: protein: recombinant; tags: GST (pTH6838); dsDNA, one strand shown

| Sequence | binding signal |
| --- | --- |
| ACAAGGAT | 0.227 ± 0.00244 E-score |
| AAATCGCC | 0.322 ± 0.0236 E-score |
| AGATTCAC | 0.289 ± 0.0335 E-score |
| AATCCCAT | 0.331 ± 0.00747 E-score |
| AGATTTCA | 0.467 ± 0.0101 E-score |
| ATAACGTA | 0.205 ± 0.0524 E-score |
| ATCTTTTC | 0.289 ± 0.0307 E-score |
| AGAATCGG | 0.375 ± 0.00432 E-score |
| ATCTGAGG | 0.265 ± 0.031 E-score |
| ATATCGCG | 0.415 ± 0.00817 E-score |
| CAATCAGA | 0.206 ± 0.101 E-score |
| ATATTGCA | 0.225 ± 0.111 E-score |
| CACAATCA | 0.27 ± 0.109 E-score |
| ATCGAAAT | 0.387 ± 0.0408 E-score |
| ATTGCAAA | 0.212 ± 0.0169 E-score |
| AAAGGAAT | 0.27 ± 0.0558 E-score |
| ATATTTCA | 0.302 ± 0.00721 E-score |
| AATATCAT | 0.282 ± 0.0333 E-score |
| ATATAAGA | 0.21 ± 0.0738 E-score |
| ATATCTAC | 0.392 ± 0.0225 E-score |
| ATTCCCTC | 0.372 ± 0.0111 E-score |
| ATATCTGC | 0.438 ± 0.0129 E-score |
| ATTACATG | 0.293 ± 0.0579 E-score |

| Sequence | binding signal |
| --- | --- |
| AATCCAGT | 0.398 ± 0.00993 E-score |
| AATCACCG | 0.281 ± 0.0154 E-score |
| AACGCGAT | 0.341 ± 0.0519 E-score |
| ATCGATAC | 0.245 ± 0.0652 E-score |
| AGGAGATC | 0.382 ± 0.00924 E-score |
| AATCAGTG | 0.266 ± 0.0198 E-score |
| ATTTATAA | 0.229 ± 0.0487 E-score |
| AAATTCCC | 0.294 ± 0.0591 E-score |
| ATCACGAT | 0.29 ± 0.0315 E-score |
| ATCGCGAG | 0.33 ± 0.00694 E-score |
| AATCCCTC | 0.293 ± 0.0225 E-score |
| ACTGTGAT | 0.208 ± 0.0601 E-score |
| ATATCCAA | 0.407 ± 0.00723 E-score |
| ATTCCAAG | 0.205 ± 0.0718 E-score |
| ATCCGTTG | 0.233 ± 0.0162 E-score |
| AGTATCGG | 0.202 ± 0.042 E-score |
| AGATCGCC | 0.353 ± 0.0264 E-score |
| AGATTCGC | 0.482 ± 0.00816 E-score |
| CAATCGCG | 0.2571 ± 0.00241 E-score |
| ATCTGCAT | 0.31 ± 0.0522 E-score |
| AAATCCCT | 0.354 ± 0.00608 E-score |
| ATCAGAAA | 0.272 ± 0.108 E-score |
| AAGATCCG | 0.332 ± 0.0135 E-score |

| Sequence | binding signal |
| --- | --- |
| ATCGATTA | 0.207 ± 0.0952 E-score |
| CACACAGA | 0.201 ± 0.0131 E-score |
| ATGAAATC | 0.4523 ± 0.00241 E-score |
| ATCATGAT | 0.205 ± 0.00494 E-score |
| CAGATTCG | 0.438 ± 0.0122 E-score |
| ATCAGAAT | 0.275 ± 0.0769 E-score |
| ATCCCGGA | 0.308 ± 0.0187 E-score |
| ATATCTTC | 0.412 ± 0.0234 E-score |
| ATGATTAC | 0.302 ± 0.0176 E-score |
| ATCTTTCC | 0.218 ± 0.0881 E-score |
| AATCGCGA | 0.376 ± 0.0188 E-score |
| AAAATTAC | 0.203 ± 0.0427 E-score |
| ACAGTATA | 0.203 ± 0.12 E-score |
| AGAATCTA | 0.48 ± 0.00879 E-score |
| ATCACATA | 0.212 ± 0.0312 E-score |
| ATTGCAAT | 0.305 ± 0.0598 E-score |
| AATATTTC | 0.34 ± 0.0237 E-score |
| ACTTAGAT | 0.257 ± 0.118 E-score |
| AGGCGGAT | 0.206 ± 0.0564 E-score |
| ATCCGCGG | 0.28 ± 0.0747 E-score |
| AAATTTTA | 0.24 ± 0.021 E-score |
| CAAATCCA | 0.3792 ± 0.00132 E-score |
| ATCAGATA | 0.311 ± 0.0291 E-score |

| Sequence | binding signal |
| --- | --- |
| ATCTAATG | 0.243 ± 0.0558 E-score |
| ATCTGATG | 0.241 ± 0.0502 E-score |
| ATAATTTC | 0.227 ± 0.0306 E-score |
| ATCTAATC | 0.331 ± 0.07 E-score |
| ATCGCCAC | 0.22 ± 0.062 E-score |
| ACAAGAAT | 0.273 ± 0.0228 E-score |
| CAAGAATC | 0.3851 ± 0.0038 E-score |
| AGGGGAAT | 0.32 ± 0.0496 E-score |
| ATCCTATC | 0.258 ± 0.104 E-score |
| ATCTGTCG | 0.268 ± 0.0941 E-score |
| ATCTCTGC | 0.311 ± 0.0301 E-score |
| AGGATCCG | 0.26 ± 0.0521 E-score |
| ATTGCGCA | 0.301 ± 0.0513 E-score |
| ATATCCTC | 0.402 ± 0.00645 E-score |
| AAATCGCG | 0.4246 ± 0.00159 E-score |
| AACAAATC | 0.302 ± 0.043 E-score |
| CAGATCTA | 0.249 ± 0.0194 E-score |
| ACATATCG | 0.226 ± 0.0607 E-score |
| AATATCGG | 0.371 ± 0.0225 E-score |
| AGATATCG | 0.462 ± 0.00283 E-score |
| CAATCTCG | 0.404 ± 0.00662 E-score |
| ATACGTTA | 0.277 ± 0.00931 E-score |
| ACTGGAAT | 0.256 ± 0.0159 E-score |

| Sequence | binding signal |
| --- | --- |
| AAATCGAG | 0.288 ± 0.0697 E-score |
| AGCAATCA | 0.321 ± 0.00992 E-score |
| AAAAATCC | 0.437 ± 0.00502 E-score |
| AGATCCTG | 0.369 ± 0.0433 E-score |
| CAAGATAC | 0.263 ± 0.0221 E-score |
| AATCAGGA | 0.394 ± 0.0134 E-score |
| AATCTCCC | 0.387 ± 0.0218 E-score |
| CAGCAATC | 0.339 ± 0.0127 E-score |
| ATATCCTA | 0.416 ± 0.0447 E-score |
| ATTTCGTG | 0.367 ± 0.0218 E-score |
| AATATTGC | 0.225 ± 0.0215 E-score |
| ATCTCCAA | 0.342 ± 0.0598 E-score |
| AGATCTAG | 0.349 ± 0.0106 E-score |
| AAAATTCC | 0.201 ± 0.0158 E-score |
| ATACAGAT | 0.232 ± 0.0349 E-score |
| ACTTGGAT | 0.263 ± 0.0442 E-score |
| AGATATGG | 0.373 ± 0.0298 E-score |
| ATTCCTAA | 0.236 ± 0.0111 E-score |
| ATCTCCCC | 0.301 ± 0.0229 E-score |
| ATTACAAA | 0.302 ± 0.0597 E-score |
